Gal4-VP16 FLuc: Gal4-VP16 reporter inhibition counter-screen. AID 2546. Potency, µM (titrated, usually from 53.6 µM), inactives show at the highest dose activity, negative = inhibition, most hits filed as inhibitors. actives 3.5% (n = 310,000). Drosophila S2 Gal4-VP16 UAS-luciferase, luminescence, 20 h;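 further: Gal4-VP16 expression switched on by copper sulfate through the metallothionein promoter; potency means the concentration at half of the fitted maximal effect; on the % scale 0 is the no-effect control and ±100 the full control effect; nearly all actives have a fitted effect of over 50% in size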
TRPV1 PAM: human TRPV1 potentiation. Q8NER1. actives 0.02% (n = 320,000). TRPV1-expressing cells, Fluo-8 calcium influx, capsaicin EC20 potentiation. AID 540277. potentiation, % at 8.33 µM; in the data active means potentiation above about 80%; inconclusive means between about 30% and that limit; further: 0% is about no effect
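Fluo-8 calcium influx in TRPV1-expressing cells, kinetic read (ex 480/em 520 nm). Compound added and read 3 min for agonist activity, followed by capsaicin at EC20 final and 2 min further read for enhancement.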
RORg inh: ROR gamma (mouse) transcription inhibition; P51450; Drosophila S2 Gal4-RORgamma UAS-luciferase reporter, 20 h; Potency, µM (doses to about 53.6 µM), for the others: at the top dose activity change, negative = inhibition, hits mostly inhibitors; actives 5.4% (n = 310,000); AID 2551; further: potency means the concentration at half of the fitted maximal effect; on the % scale 0 is the no-effect control and ±100 the full control effect; nearly all actives have a fitted effect of over 60% in size
Target sequence (P51450 whole entry, looked up, the tested form may be a part): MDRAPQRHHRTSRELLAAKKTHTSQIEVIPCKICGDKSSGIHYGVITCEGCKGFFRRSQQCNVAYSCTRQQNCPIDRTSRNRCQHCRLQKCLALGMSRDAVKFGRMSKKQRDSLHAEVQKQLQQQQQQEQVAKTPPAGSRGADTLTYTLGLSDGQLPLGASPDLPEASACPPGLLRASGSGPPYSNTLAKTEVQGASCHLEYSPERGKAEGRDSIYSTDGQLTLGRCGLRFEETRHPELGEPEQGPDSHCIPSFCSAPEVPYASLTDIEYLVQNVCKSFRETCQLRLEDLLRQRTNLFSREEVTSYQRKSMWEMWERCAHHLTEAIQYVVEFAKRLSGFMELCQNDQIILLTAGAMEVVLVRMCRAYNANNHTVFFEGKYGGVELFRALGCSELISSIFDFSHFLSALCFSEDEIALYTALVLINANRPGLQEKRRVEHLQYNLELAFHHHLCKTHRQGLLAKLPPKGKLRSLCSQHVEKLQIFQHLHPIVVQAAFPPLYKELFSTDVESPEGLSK
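In this cell-based reporter format, copper sulfate (700 uM final) drives Gal4–ROR gamma fusion expression from a metallothionein promoter in Drosophila Schneider cells; compounds preincubated 1 hr, reporter read after 20 hr at ambient temperature.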
TRPV1 ag: human TRPV1 agonism | Q8NER1 | TRPV1-expressing cells, Fluo-8 calcium influx, agonist mode | activation, % at 8.33 µM | actives 0.19% (n = 320,000) | AID 540275; in the data active means activation above about 80%; inconclusive means between about 30% and that limit; further: 0% is about no effect
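TRPV1-expressing cells were cultured overnight at 35.5C and loaded with Fluo-8 calcium dye for 40 to 90 min at room temperature. After a 10 s baseline, compound was added and calcium influx was read kinetically for 3 min (ex 480/em 520 nm).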
uPA generation: inhibitors of cell surface uPA generation; actives 0.31% (n = 330,000); cell surface uPA generation assay, qHTS; Potency, µM (doses to about 38.3 µM), for inactives: at the top dose activity change, negative = inhibition, hits mostly inhibitors; active means well fitted inhibition curve with a large enough effect; inconclusive means small, poorly fitted or top-dose-only effect; inactive means no such curve, though single readings can be large or run the other way; tested in mouse RAW 264.7 cells; further: potency means the concentration at half of the fitted maximal effect; on the % scale 0 is the no-effect control and ±100 the full control effect; nearly all actives have a fitted effect of over 55% in size
The depositor's hits bear a star; ? = inconclusive; nt = not tested or not shown; [ ] = remark or other dose. Most compounds without a hit are left out; they make up all but 5.8% or so of the library. Unless noted, the call rests on the fitted dose curve; in most records, active means well fitted curve in the direction sought with a large enough effect; inconclusive means small, poorly fitted or top-dose-only effect, or another doubt; inactive means no such curve, though single readings can be large; an effect the other way counts as inactive or inconclusive.

SMILES	Gal4-VP16 FLuc	TRPV1 PAM	RORg inh	TRPV1 ag	uPA generation
S=c1[nH]nc(-c2cccs2)n1/N=C/c1cn(-c2ccccc2)nc1-c1ccccc1	-5%	-13	-43%	-2	-5%
COc1ccc(N2C(=O)CC(Sc3nnnn3-c3ccc(F)cc3)C2=O)cc1 (stereo unspecified)	-15%[10 µM]	0	11µM*	4	-15%
Oc1ccc(-c2cn3ccccc3n2)cc1	?	5	-36%	0	4µM*
C#CCCCO/N=C1/C[C@@H](O)[C@@H](O)[C@@H]2[C@@H]3C(=O)N(Cc4ccc5c(c4)OCO5)C(=O)[C@H]3CC[C@H]12	5%[10 µM]	nt	-1%[10 µM]	nt	nt
CC1CCc2c(sc3nc(C(C)(C)C)nc(N4CCN(C(=O)CCl)CC4)c23)C1 (stereo unspecified)	13µM*	4	13µM*	?	-12%
CN1/C(=C\C(=S)NC(=O)c2cccc(Br)c2)C(C)(C)c2ccccc21	6.3µM*	0	?	10	-3%
COc1ccc(/C=C/C(=O)c2ccc(O)cc2O)cc1	?	nt	0.04µM*	nt	nt
COc1ccccc1-c1nc(Nc2ccncc2)c2ccccc2n1	9%	nt	-32%	nt	nt
O=C(CCCCn1c(=S)[nH]c2ccsc2c1=O)NCc1ccc2c(c1)OCO2	-21%	11	14µM*	-2	-12%
CC(C)(C)C(=O)NC(=S)Nc1ccc(Cc2ccncc2)cc1	13µM*	-14	13µM*	?	0%
C=CCOC(/C=C/c1ccccc1)CC (stereo unspecified)	-2%	nt	-8%	nt	nt
Cc1ccc(/C=C/C(=O)c2ccccc2)cc1	-22%	-15	-9%	?	nt
CC(C)(C)NC(=O)C(=O)NNC(=O)c1cccc(Br)c1	?	-1	?	3	3%
COc1ccc(/C=C/c2nc3ccccc3n2Cc2ccc(OC)c(OC)c2)cc1	?	-6	13µM*	1	?
CC(=O)Nc1ccc(/C=N/NC(N)=S)cc1	-8%	nt	-7%	nt	nt
COc1cc(C(=O)NC(=S)Nc2ccc(Cl)cn2)cc(OC)c1OC	11µM*	-40	5µM*	0	-6%
COc1cccc(OC)c1C(=O)NC(=S)N1CCOCC1	4%	6	-1%	-3	-1%
CC(C)(C)C(=O)Nc1ccc(C(=O)CN2C(=O)NC3(CCOc4ccccc43)C2=O)cc1 (stereo unspecified)	nt	2	nt	13	10%
Cc1nn(CCc2n[nH]c(=S)n2C2CCCCC2)c(C)c1Br	?	6	5.6µM*	-1	nt
Cc1cc(C)c2c(c1)/C(=N/NC(=S)Nc1ccc(F)cc1)CCC2	16µM*	7	-22%	-3	0%
CCc1ccc2oc(-c3cc(N=Cc4cccc(OC)c4O)ccc3O)nc2c1	?	10	11µM*	-3	-6%
CC(/C=N/NC(=O)c1cccc([N+](=O)[O-])c1)=C\c1ccccc1	-11%	-14	-26%	7	nt
CC(O)CC(=O)NOCc1ccccc1 (stereo unspecified)	nt	nt	nt	nt	0%
CN(C)S(=O)(=O)c1ccc(/C(O)=C2/C(=O)C(=O)N(CCN3CCCCC3)C2c2cccnc2)cc1 (stereo unspecified)	nt	nt	nt	nt	4%
Cc1ccc(-c2nnc(Sc3nc4ccccc4o3)c3ccccc23)cc1	?	6	8.9µM*	11	4%
